Experimental findings from the supplement of paper PMC12636033 are described below.

± gives the standard deviation of the averaged measurements. The full ranking holds about 33,000 sequences; the median of “E-score (rank enrichment, -0.5 to 0.5)” is about -0.0028, and the highest 2% start at about 0.23. This excerpt belongs to a sample that is enriched for the highest values.

The test system of this assay is 2Sb-muMax20 (muMax20 with two 1,3-bis(methyl)benzene Cys staples, A13C/A17C and Q88C/A92C, C-terminal Lys). The assay is described as follows: PBM 8-mer E-score (E-score (rank enrichment, -0.5 to 0.5)); higher = stronger preferential binding. The protocol:
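Protein binding microarray (universal PBM chip covering all 10-mers in fixed probe flanks) with chemically synthesized human Max(13-93) bHLH-LZ analogs (not full-length Max) bearing noncanonical residues (hArg, Tha, Aib, Nle at 65) and aromatic Cys staples. Read-out per 8-mer (and its reverse complement): E-score (rank-based enrichment, -0.5 to 0.5) and Z-score of median probe intensity.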
On to CCACCCCG, for which the “PBM 8-mer E-score” value was 0.0359 ± 0.026.
Turning to GTAGAAAA, the “PBM 8-mer E-score” value was 0.0997 ± 0.012.
As for ATAAGCTG, the figure is 0.0487 ± 0.092.
As for ACCCCTTC, the figure is 0.328 ± 0.018; as for AAACCTAC, 0.279 ± 0.06; as for AAGTATTA, 0.157 ± 0.094.
As for ATTATCCA, the figure is 0.0946 ± 0.055; as for ACACCCAC, 0.2 ± 0.028.
Regarding AATATTAT, the “PBM 8-mer E-score” value worked out at 0.259 ± 0.0099.
As for ACTCCCCA, the figure is 0.309 ± 0.0089; as for GAGTGCCA, -0.0641 ± 0.028.
Then ATATAACA, with 0.126 ± 0.0091; and GCGCGCGC, with 0.3223 ± 0.00078.
Then AACCCCTA, with 0.176 ± 0.0048; and CGTTGCTC, with -0.0317 ± 0.009.
Consider AATCACGC, for which the “PBM 8-mer E-score” value came to 0.125 ± 0.047.
Then AACAACAA, with 0.194 ± 0.033; and CTGAGTCA, with -0.163 ± 0.1.
Then CCCCCCAC, with -0.238 ± 0.085; and AGACGTAA, with 0.0336 ± 0.059.
As for GATAACCA, the figure is 0.25 ± 0.0028; as for CAGCCCCA, 0.166 ± 0.062; as for CATTGCTA, 0.102 ± 0.021.
As for AACGTGCG, the “PBM 8-mer E-score” value worked out at 0.152 ± 0.016.
Regarding TTAACTAA, the “PBM 8-mer E-score” value came out at 0.241 ± 0.014.
For the sequence CATGCATC, the “PBM 8-mer E-score” value is 0.0655 ± 0.044.
For ATATGAAG, the “PBM 8-mer E-score” value turned out to be -0.0272 ± 0.098.
As to GCGCTGAC, the “PBM 8-mer E-score” value amounted to 0.0819 ± 0.0047.
As for ATTTCAGG, the figure is -0.054 ± 0.037.
Then ATATGCCG, with -0.076 ± 0.083; and AGGGCGGG, with 0.272 ± 0.091; and CAGGGGCA, with 0.0503 ± 0.027.
Then ACGGATCT, with -0.242 ± 0.042.
As for TCATACAA, the “PBM 8-mer E-score” value was 0.235 ± 0.035.
Then ATATAAAT, with 0.2095 ± 0.00022; and ACACCCTC, with 0.0661 ± 0.073; and CCCAATTC, with 0.247 ± 0.0082.
As for ACTATAGA, the figure is 0.118 ± 0.11; as for GCCGTGTA, 0.0129 ± 0.059; as for CCAAACTA, 0.234 ± 0.0031.
Consider TGAATCAA, for which the “PBM 8-mer E-score” value is 0.0626 ± 0.026.
Then ACTGTTCT, with 0.114 ± 0.014; and ACATATGG, with 0.15 ± 0.036; and CTACGCGC, with -0.0145 ± 0.047.
Then ATAACGTC, with 0.0413 ± 0.0089; and TACGAGGA, with 0.169 ± 0.069; and CCTAAAGC, with 0.0284 ± 0.038.
Then AATGACCC, with 0.231 ± 0.0025; and ATGCCATA, with 0.246 ± 0.022.
ACGTGTGC: the “PBM 8-mer E-score” value is 0.2375 ± 0.00032.
On to ACGAAGAT, for which the “PBM 8-mer E-score” value turned out to be 0.0215 ± 0.059.
As for ACTGGGTG, the figure is 0.00505 ± 0.024; as for GGTGCCGA, -0.189 ± 0.027.
Turning to ACCGTCAT, the “PBM 8-mer E-score” value is 0.0687 ± 0.082.
As for CTACCGAC, the figure is -0.0505 ± 0.014; as for CCCGCCCA, 0.4 ± 0.012; as for ACTATTAT, 0.194 ± 0.027.
As for GCACACAC, the figure is -0.0369 ± 0.062.
Then TAATAACA, with 0.0232 ± 0.011; and GAATTCCA, with 0.0438 ± 0.014; and GCTCTCTA, with -0.0575 ± 0.015.
Regarding CCTCGACG, the “PBM 8-mer E-score” value was -0.141 ± 0.026.
For ACGGAAGA, the “PBM 8-mer E-score” value was -0.0282 ± 0.0086.
As for GCTGTGCA, the figure is -0.0668 ± 0.075; as for CGCTAGCA, -0.253 ± 0.03; as for ATTCCGCC, 0.107 ± 0.039.
As for ATAAGGAA, the figure is -0.0755 ± 0.029.
As for TAATGCTA, the “PBM 8-mer E-score” value was determined as 0.231 ± 0.044.
In the case of CGAATGCA, the “PBM 8-mer E-score” value is 0.248 ± 0.035.
Then AAACTTGC, with 0.254 ± 0.025; and AAGGTCCT, with -0.112 ± 0.078; and ATCTTAAT, with 0.232 ± 0.042.
Then AAGGTAAG, with -0.0254 ± 0.00071; and CATGCGTA, with 0.2542 ± 0.0016; and CAGCACGC, with -0.176 ± 0.048.
Then TAACGCGA, with 0.0123 ± 0.0097.
As to AACTATAA, the “PBM 8-mer E-score” value came out at 0.102 ± 0.024.
Take AGTTATAA: the “PBM 8-mer E-score” value turned out to be 0.141 ± 0.061.
As for CACACGTG, the figure is 0.338 ± 0.022; as for GATTTCCC, 0.0913 ± 0.071; as for AATATTTA, 0.201 ± 0.0076.
With ACACGTTA, the “PBM 8-mer E-score” value is 0.08518 ± 0.00069.
In the case of AGCACGTA, the “PBM 8-mer E-score” value is 0.128 ± 0.038.
Then AATTAAGC, with 0.121 ± 0.063; and CACGCGGA, with 0.28 ± 0.036.
As for AGCGACCG, the figure is -0.22 ± 0.0069; as for GAGGCTCC, -0.117 ± 0.064.
Then AGAGTGAC, with -0.11 ± 0.0053; and AATAACTA, with 0.151 ± 0.013; and CCTCCCAA, with 0.0447 ± 0.088.
Consider CCTCAGCC, for which the “PBM 8-mer E-score” value was -0.0948 ± 0.096.
Turning to CATAACTA, the “PBM 8-mer E-score” value is 0.0553 ± 0.058.
As for ACGGAACT, the “PBM 8-mer E-score” value was -0.0318 ± 0.08.
As for GGATGCCA, the figure is -0.0771 ± 0.0063; as for GGAGAGAA, -0.0248 ± 0.093; as for CGGTATTC, -0.204 ± 0.072.
As for TAACGTGA, the figure is -0.0146 ± 0.035; as for ATGCCATC, 0.134 ± 0.0047.
As for GACATAGA, the figure is -0.0561 ± 0.027.
For GGGCCGGA, the “PBM 8-mer E-score” value was determined as -0.178 ± 0.071.
As for ACGAACTG, the figure is -0.134 ± 0.02; as for CTAACAAG, 0.0426 ± 0.045; as for ATAAACGA, 0.233 ± 0.029.
As for ATATCATG, the figure is 0.178 ± 0.016.
Then ACGTGCAA, with 0.252 ± 0.037.
As to AAAATGCT, the “PBM 8-mer E-score” value was 0.235 ± 0.0065.
For the sequence CTCGCGAA, the “PBM 8-mer E-score” value was determined as -0.117 ± 0.028.
In the case of ATAAACGC, the “PBM 8-mer E-score” value was determined as -0.0771 ± 0.058.
CGAACCGA: the “PBM 8-mer E-score” value is -0.228 ± 0.013.
